# What was measured:
# Assay in all cases: pooled miR-30 sensor sort-seq; sequence = guide strand
# Details in all cases: shRNA
# [1] = molecular target: GFPT2
# [2] = molecular target: GEMIN6
# [3] = molecular target: GH2
# [4] = molecular target: GGH
# [5] = molecular target: GPIHBP1
# [6] = molecular target: GPR3
# [7] = molecular target: GPR89B
# [8] = molecular target: GPS1
# [9] = molecular target: GRHL3
# [10] = molecular target: HBA2
# [11] = molecular target: HAX1
# [12] = molecular target: HBA1
# [13] = molecular target: HBB
# Further: reference of the scale not given here.
sequence,measurement,setting,value
ATCACTAGCAAGTTCAACCATC,sensor-assay potency score (higher = more potent),[1],-0.789
TTCGTGATTATTCCCATCGATC,sensor-assay potency score (higher = more potent),[1],-1.22
TTTGTAGTGAAATTCGGTCTTC,sensor-assay potency score (higher = more potent),[1],0.0421
ATAATCTCATTAGAGCTGCTGC,sensor-assay potency score (higher = more potent),[2],-0.457
AAGGTGTTGGAATAGACTCTGA,sensor-assay potency score (higher = more potent),[3],-0.802
TTTCTTGACCAGCTGAATGTGT,sensor-assay potency score (higher = more potent),[1],-0.609
TTCTTCAAACTCCTGATAGGTG,sensor-assay potency score (higher = more potent),[3],-0.633
TATGCCAGCTGGTACAGGCGAC,sensor-assay potency score (higher = more potent),[3],-1.2
TTCTGCTGCGTTTTCACCCTGT,sensor-assay potency score (higher = more potent),[3],0.325
TATACTCATTCTTCTCACTGGC,sensor-assay potency score (higher = more potent),[2],0.16
TTGTAAATGTAATCTTGCCATT,sensor-assay potency score (higher = more potent),[2],-1.2
TGAACTGATAAATCAATGCTTT,sensor-assay potency score (higher = more potent),[4],-0.538
TAAACTCCTGATAGGTGTCATA,sensor-assay potency score (higher = more potent),[3],-1.52
TTTGTAAAGTTCTTCATCGAGA,sensor-assay potency score (higher = more potent),[1],-0.0624
TTCTCCAGAGTGCACGTCCTGT,sensor-assay potency score (higher = more potent),[1],-0.972
TTGAGCAGTGCGTCATCGTTGT,sensor-assay potency score (higher = more potent),[3],0.36
TATTTCATAGTCTTTCTCTGTA,sensor-assay potency score (higher = more potent),[4],0.438
TTTAAAACTAACTCTAGTGTTG,sensor-assay potency score (higher = more potent),[1],-0.242
TTATACTCATTCTTCTCACTGG,sensor-assay potency score (higher = more potent),[2],0.394
TTGAAAAACTTCTTTAACTTTT,sensor-assay potency score (higher = more potent),[4],-0.924
TAATCTTGCCATTCTAAGGGGC,sensor-assay potency score (higher = more potent),[2],0.00534
TAGACGTTGCTGTCCGAGGCGC,sensor-assay potency score (higher = more potent),[3],-0.468
TTAAACTCCTGATAGGTGTCAT,sensor-assay potency score (higher = more potent),[3],-0.0284
ATACTGGATACTTATATCCTTC,sensor-assay potency score (higher = more potent),[4],-0.969
TTAGCATAATCTGAGCGTCTGA,sensor-assay potency score (higher = more potent),[4],-0.339
TAGACTCTGAGAAGCAGAGGGA,sensor-assay potency score (higher = more potent),[3],0.323
TAGGTTAGATTTCTGCTGCGTT,sensor-assay potency score (higher = more potent),[3],0.0139
TTGCACAGGCTGGACTGGCAGC,sensor-assay potency score (higher = more potent),[5],-1.25
TTGTACAGAGAAAGGTAGCGGT,sensor-assay potency score (higher = more potent),[6],0.0257
TCAGCTACCATAGACATCTCTT,sensor-assay potency score (higher = more potent),[7],0.143
TACCATAGACATCTCTTGCCCC,sensor-assay potency score (higher = more potent),[7],0.0271
TTGACATGGATCTGGTTGCGGA,sensor-assay potency score (higher = more potent),[8],-0.378
TTGACTAAGATTCCTCGCTTGC,sensor-assay potency score (higher = more potent),[9],-0.416
AAGTTGACCGGGTCCACCCGAA,sensor-assay potency score (higher = more potent),[10],-0.435
ACTTCTTGCATCACTCTCCAAG,sensor-assay potency score (higher = more potent),[11],-1.46
TAGGACTGCTATCTGCTTCGTG,sensor-assay potency score (higher = more potent),[11],0.298
TTGGTCACAGAGATGCTCTTGA,sensor-assay potency score (higher = more potent),[11],0.864
TACGGGTGCAGGAAGGGGAGGA,sensor-assay potency score (higher = more potent),[12],-0.675
AAGACCACGGGGGTACGGGTGC,sensor-assay potency score (higher = more potent),[12],-0.867
CAGGAAGGGGAGGAGGGGCTGG,sensor-assay potency score (higher = more potent),[12],-1.95
TGCTATTGAAATCTCGTACTAG,sensor-assay potency score (higher = more potent),[11],0.119
TATTGAAATCTCGTACTAGGTC,sensor-assay potency score (higher = more potent),[11],-0.361
TATTCAAAGACCAGGAAGGGCC,sensor-assay potency score (higher = more potent),[10],-0.938
AAAGACCACGGGGGTACGGGTG,sensor-assay potency score (higher = more potent),[12],-1.54
AACAGCATCAGGAGTGGACAGA,sensor-assay potency score (higher = more potent),[13],-1.35
TTCAAAGACCAGGAAGGGCCGG,sensor-assay potency score (higher = more potent),[10],-0.416
AGACCAGGAAGGGCCGGTGCAA,sensor-assay potency score (higher = more potent),[10],-1.65
TTATCGTGGAAACGTATCCCTC,sensor-assay potency score (higher = more potent),[11],-1.22
TCAAAGACCAGGAAGGGCCGGT,sensor-assay potency score (higher = more potent),[10],0.259
TACTTAAGCATTGAGTCCCGAA,sensor-assay potency score (higher = more potent),[11],-0.493
TTAGTGATCTTGGTCACAGAGA,sensor-assay potency score (higher = more potent),[11],-0.982
AGGAAGGGCCGGTGCAAGGAGG,sensor-assay potency score (higher = more potent),[10],-2.16
ATTCTTTGCCAAAGTGATGGGC,sensor-assay potency score (higher = more potent),[13],-0.706
AAGTAGGTCTTGGTGGTGGGGA,sensor-assay potency score (higher = more potent),[10],-0.536
TTTAGTAGTTGGACTTAGGGAA,sensor-assay potency score (higher = more potent),[13],0.165
TCACTGTCCACCACAGTCCGGC,sensor-assay potency score (higher = more potent),[11],-0.474
TTATTCAAAGACCAGGAAGGGC,sensor-assay potency score (higher = more potent),[10],-1.06
AAGGGCCGGTGCAAGGAGGGGA,sensor-assay potency score (higher = more potent),[10],-0.735
ACCACGGGGGTACGGGTGCAGG,sensor-assay potency score (higher = more potent),[12],-2.46
TTCACTATTCCACATATCCAAG,sensor-assay potency score (higher = more potent),[11],-1.52
